Experimental findings from PubChem BioAssay (NCATS) are described below.

Each structure is given as a SMILES string. Several values for one entry are separate records, joined by “and”; a condition that tells them apart may be missing. Equal values may be shown once. Inconclusive results are not listed. A number with no mark means an inactive call. Activity calls are given as the source filed them. The call rests on the fitted dose curve; in most records, active means well fitted curve in the direction sought with a large enough effect; inconclusive means small, poorly fitted or top-dose-only effect, or another doubt; inactive means no such curve, though single readings can be large; an effect the other way counts as inactive or inconclusive. Residues, ends and D or L forms follow the SMILES beside them. *: point of attachment. Cbz = O=C(OCc1ccccc1)*

Experiment [1] is described as follows: ZIKV-mCherry secondary qHTS for Zika virus inhibitors (AID 1347158). Further: top concentration of the series differs between compounds. A digest of the protocol: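 Read-out is percent infection: mCherry-positive Vero cells (nuclear-proximal intensity >450 RFU, 3 SD above negative controls) counted by high-content imaging of Hoechst-stained, PFA-fixed wells after 48-72 h with ZIKV-mCherry at MOI 1 and compound.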
Experiment [2] can be described thus: Confirmatory screen NINDS Rhodamine qHTS for Zika virus inhibitors (AID 1347161). Further: nearly all actives have a fitted effect of over 60% in size. Further: potency means the concentration at half of the fitted maximal effect. The method in brief:
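Aprotinin served as in-plate control. Conditions: 25 nM linked NS2B-NS3, pH 8.0 Tris buffer, titrated compounds, 15 min preincubation and 15 min reaction with 1.5 microM Rhod110 substrate at room temperature.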

Experiment [3] concerns Zika virus NS2B-NS3 protease (linked). Briefly: 384 well plate NINDS AMC confirmatory qHTS for Zika virus inhibitors (AID 1347163). Further: nearly all actives have a fitted effect of over 50% in size. Further: potency means the concentration at half of the fitted maximal effect. A digest of the protocol:
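Enzyme (5, 30 or 60 nM final) first met test compounds for ~15 min. The AMC-tagged peptide Ac-VKTGKR-AMC followed at 30 microM. Fluorescence was then recorded at 25 min and scaled against no-enzyme and no-inhibitor wells.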
(In general: In qHTS, concentration-response curves come from the screen itself.)

Experiment [4] has as its system Zika virus NS2B-NS3 protease (linked construct). As to the kind of experiment: 384 well plate NINDS Rhodamine confirmatory qHTS for Zika virus inhibitors (AID 1347164).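 Further: fluorescence from protease cleavage of Ac-LKRR-rhodamine 110 substrate; nearly all actives have a fitted effect of over 65% in size.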 Further: potency means the concentration at half of the fitted maximal effect. The method in brief: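 Linked protease at a final 5 nM, 30 nM or 60 nM was preincubated ~15 min with compounds, then given 10 microM Ac-LKRR-Rhodamine 110. Fluorescence (ex 485/em 538 nm) after 25 min in the dark at room temperature.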

Experiment [5] addresses Lysine-specific demethylase 5B (Homo sapiens) (UniProt Q9UGL1). As to the kind of experiment: Optimization screen for KDM5B Histone Demethylases FDH coupled qHTS against the LOPAC library (AID 1347166). Further: 0% is about no effect. To be noted: KDM5B demethylation, FDH-coupled NADH fluorescence (FDH is formaldehyde dehydrogenase); at 57.5 µM (top of the series). The method in brief:
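KDM5BDeltaAP (200nM final) in 50mM HEPES pH 7.5, 0.01% Tween-20 was preincubated with compound for 10 min at room temperature. A substrate mix of 12.5uM H3K4Me3, 25uM a-ketoglutarate, ascorbate, Fe2+, NAD+ and formaldehyde dehydrogenase was then added. NADH fluorescence (340/450 nm) was read initially and after 30 min.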

Experiment [6] is described as follows: Vero cells viability qHTS for Zika virus inhibitors (AID 1347167). Further: on the % scale 0 is the no-effect control and ±100 the full control effect. A digest of the protocol:
(§1)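 Luminescent ATP readout (CellTiter Glo) after 30 min at 37 degrees C gives viability; cells in DMEM + 4% FBS were treated 24 to 48 hours with compound, following overnight attachment.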

Experiment [7] in a line: HepG2 cells viability qHTS for Zika virus inhibitors (AID 1347168). Further: on the % scale 0 is the no-effect control and ±100 the full control effect. A digest of the protocol: as §1
Experiment [8] has as its system Zika virus NS2B-NS3 protease (linked construct). Briefly: Primary screen NINDS Rhodamine qHTS for Zika virus inhibitors (AID 1347160). Further: on the % scale 0 is the no-effect control and ±100 the full control effect; nearly all actives have a fitted effect of over 55% in size. A digest of the protocol:
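Single-chain NS2B-NS3 protease, 25 nM, pH 8.0; compounds preincubated 15 min. Activity: Rhodamine110 release from 1.5 microM substrate over 15 min, room temperature, data fitted to 4-parameter Hill.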

Experiment [9] deals with Zika virus NS2B-NS3 protease. As to the kind of experiment: Primary screen GU AMC qHTS for Zika virus inhibitors (AID 1347154). Further: nearly all actives have a fitted effect of over 70% in size. Further: potency means the concentration at half of the fitted maximal effect. The method in brief: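 Fluorogenic AMC-substrate cleavage by noncovalent NS2B-NS3 protease complex (25 nM, pH 8.0 Tris buffer with Tween 20) followed for 15 minutes at room temperature (~20% conversion). Percent inhibition from ex340/em450 signal change, fitted by 4-parameter Hill equation.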

Chain of Lysine-specific demethylase 5B (Homo sapiens) (Q9UGL1 whole entry, looked up): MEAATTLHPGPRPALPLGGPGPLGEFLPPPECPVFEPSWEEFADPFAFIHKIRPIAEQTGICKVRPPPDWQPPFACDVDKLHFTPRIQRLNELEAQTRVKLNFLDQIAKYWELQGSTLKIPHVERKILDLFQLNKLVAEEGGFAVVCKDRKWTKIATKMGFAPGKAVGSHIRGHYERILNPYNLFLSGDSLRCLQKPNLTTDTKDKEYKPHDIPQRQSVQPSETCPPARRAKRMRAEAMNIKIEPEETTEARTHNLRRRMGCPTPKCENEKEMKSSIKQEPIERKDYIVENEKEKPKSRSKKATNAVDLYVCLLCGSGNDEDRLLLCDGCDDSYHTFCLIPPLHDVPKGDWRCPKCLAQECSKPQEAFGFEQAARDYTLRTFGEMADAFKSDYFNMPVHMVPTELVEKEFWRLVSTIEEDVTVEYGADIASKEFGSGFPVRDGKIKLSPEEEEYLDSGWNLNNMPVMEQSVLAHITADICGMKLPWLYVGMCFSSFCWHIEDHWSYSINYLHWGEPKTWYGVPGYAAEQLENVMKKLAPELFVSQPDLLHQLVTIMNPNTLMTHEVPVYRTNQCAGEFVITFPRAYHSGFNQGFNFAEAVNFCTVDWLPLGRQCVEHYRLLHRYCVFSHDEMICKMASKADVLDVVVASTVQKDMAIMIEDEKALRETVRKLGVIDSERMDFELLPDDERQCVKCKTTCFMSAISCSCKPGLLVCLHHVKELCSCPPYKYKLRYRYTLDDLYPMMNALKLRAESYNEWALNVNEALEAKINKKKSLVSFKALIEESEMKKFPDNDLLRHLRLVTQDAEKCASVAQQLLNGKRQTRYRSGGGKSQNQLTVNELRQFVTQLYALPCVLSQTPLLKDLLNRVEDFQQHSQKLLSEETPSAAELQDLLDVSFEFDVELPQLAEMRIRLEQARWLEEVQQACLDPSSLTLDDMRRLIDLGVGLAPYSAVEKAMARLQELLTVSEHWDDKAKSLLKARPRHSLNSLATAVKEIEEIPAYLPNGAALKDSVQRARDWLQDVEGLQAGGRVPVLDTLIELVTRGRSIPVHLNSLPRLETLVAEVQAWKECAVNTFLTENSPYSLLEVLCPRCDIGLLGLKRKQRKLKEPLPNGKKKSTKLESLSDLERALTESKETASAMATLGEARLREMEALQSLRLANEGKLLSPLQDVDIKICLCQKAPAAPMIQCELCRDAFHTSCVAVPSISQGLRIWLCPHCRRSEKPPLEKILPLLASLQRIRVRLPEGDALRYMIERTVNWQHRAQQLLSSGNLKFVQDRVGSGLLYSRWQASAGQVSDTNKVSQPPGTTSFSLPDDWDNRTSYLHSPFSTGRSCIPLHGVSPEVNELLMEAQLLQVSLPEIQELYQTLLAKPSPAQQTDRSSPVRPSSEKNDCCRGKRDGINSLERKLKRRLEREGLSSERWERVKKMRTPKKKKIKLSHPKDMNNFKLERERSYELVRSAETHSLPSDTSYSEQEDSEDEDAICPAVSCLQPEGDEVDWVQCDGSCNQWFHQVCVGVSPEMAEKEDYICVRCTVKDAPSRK

As for `CCCc1c(OCCCOc2ccc(OCC(=O)O)cc2)ccc(C(C)=O)c1O`, the Potency result in [1] and in experiment [6] was “inactive” in each case. Also, the Potency is 3.5 µM (active) in [2], 355 µM (active) in experiment [3] and 50.1 µM (active) in experiment [4]. The activity, negative = inhibition in experiment [5] was -6.32%. Moreover, the outcome in experiment [7] was inactive.

Regarding `O=C(O)Cc1c[nH]c2ccc(O)cc12`, the compound was called inactive in experiment [8].

Turning to `CC1CCN(CC[C@H]2CCCN2S(=O)(=O)c2cccc(O)c2)CC1`, in experiment [9], the Potency result is “inactive”. The activity, negative = inhibition in experiment [5] was 1.65%.

As for `O=C(O)C1=CCNCC1`, in [9], the Potency result is “inactive”. In addition, the activity, negative = inhibition in experiment [5] is -12.8%.

Take `CCc1ccc2c(-c3cccc(Cl)c3)nc(=O)n(CC)c2n1`: the Potency result in experiment [9] and in experiment [6] was “inactive” each time. The compound was called inactive in experiment [7].

Take `Cc1nc(N=Nc2cc(S(=O)(=O)O)c3cc([N+](=O)[O-])cc(S(=O)(=O)O)c3c2)c(COP(=O)(O)O)c(C=O)c1O`: the Potency entry in experiment [1] is “inactive”. In addition, the Potency in experiment [3] was 31.6 µM (active). In addition, the activity, negative = inhibition in experiment [5] was -12.7%.

In the case of `CNCCNS(=O)(=O)c1cccc2cnccc12`, the Potency entry in experiment [9] was “inactive”. In experiment [5], the activity, negative = inhibition was -11.7%.

For the compound `COC(=O)C1=C(C)NC(C)=C([N+](=O)[O-])C1c1ccccc1C(F)(F)F` (configuration not stated), the Potency entry in experiment [9] was “inactive”. Also, the activity, negative = inhibition in experiment [5] is -5.36%.

For `c1ccc2c(c1)CCC[C@H]2Nc1nc2ccccc2[nH]1`, in [5], the activity, negative = inhibition was -7.62%.

For `CC(C)(C)c1cc(/C=C(\C#N)C(N)=S)cc(C(C)(C)C)c1O`, the Potency entry in experiment [9] is “inactive”. Further, in experiment [5], the activity, negative = inhibition was -26.1%.

As to `CC(/C=C/c1cccc(Oc2ccc(F)cc2)c1)N(O)C(N)=O` (configuration not stated), the Potency result in experiment [9] was “inactive”. In addition, the activity, negative = inhibition in experiment [5] is -9.88%.

With `COc1cc(/C=C(\C#N)C(=O)Nc2nnc(C(F)(F)F)s2)ccc1OCc1ccc(C(F)(F)F)cc1C(F)(F)F`, the Potency in experiment [2] was 1.75 µM (active); in [4], 14.1 µM (active). Besides, the Potency entry in experiment [3] was “inactive”. For the same compound, the result in experiment [7] was inactive.

`CCCC[C@@]1(C2CCCC2)Cc2cc(OCC(=O)O)c(Cl)c(Cl)c2C1=O`: the Potency in [2] is 7.82 µM (active). For the same compound, the activity, negative = inhibition in experiment [5] was -4.31%. In addition, in experiment [6], the Potency result was “inactive”. The result in experiment [7] was inactive.

As for `CCCCCC(O)CCCC(=O)O` (configuration not stated), the Potency result in experiment [9] was “inactive”. Also, the activity, negative = inhibition in experiment [5] is -6.03%.

As for `Nc1ccc(-c2ccc3ccccc3n2)cc1`, the Potency entry in experiment [2] and in experiment [6] was “inactive” in each case. Further, in experiment [7], the compound was called inactive.

Regarding `CC(C)NC[C@H](O)COc1ccc(CC(N)=O)cc1`, in experiment [9], the Potency entry is “inactive”. In [5], the activity, negative = inhibition is -2.87%.

`O=S(=O)(c1cccc2c(Cl)cccc12)N1CCCNCC1`: the Potency result in [9] was “inactive”. In addition, in experiment [5], the activity, negative = inhibition was 1.08%.

Consider `Cn1c(=O)c2[nH]c(-c3ccc(S(=O)(=O)O)cc3)nc2n(C)c1=O`, for which, in experiment [9], the Potency was 5.32 µM (active). Besides, in experiment [5], the activity, negative = inhibition was 39.3%. In addition, the Potency result in [6] was “inactive”. The call in [7] was inactive.

For `O=C1NC(=O)c2cc(Nc3ccccc3)c(Nc3ccccc3)cc21`, the Potency entry in [1], in experiment [4] and in [6] was “inactive” in each case. Moreover, the Potency in [3] is 12.6 µM (active). Further, in [5], the activity, negative = inhibition was -17.6%. In [7], the compound was classed as inactive.

As for `O=[N+]([O-])c1cccc2c(Br)[nH]nc12`, in [9], the Potency entry was “inactive”. In experiment [5], the activity, negative = inhibition was -1.9%.

With `COc1cc(C(O)C(=O)O)ccc1O` (configuration not stated), the Potency result in experiment [9] was “inactive”. Also, the activity, negative = inhibition in experiment [5] was -6.83%.

As to `C=CCN1CCc2c(cc(O)c(O)c2Br)[C@@H](c2ccccc2)C1`, the Potency in experiment [4] is 8.91 µM (active). In addition, the Potency entry in [6] is “inactive”. In experiment [7], the compound was classed as inactive.

Regarding `CCCCOc1cc(CC2CNC(=O)N2)ccc1OC` (configuration not stated), in [9], the Potency entry is “inactive”. The activity, negative = inhibition in experiment [5] was -3.5%.

On to `O=c1[nH]c(=S)[nH]c(-c2ccccc2)c1Cc1c(O)ccc2ccccc12`, for which the Potency result in [1] and in experiment [6] was “inactive” each time. The Potency is 3.49 µM (active) in experiment [2] and 70.8 µM (active) in [4]. Also, in [5], the activity, negative = inhibition was -27.4%. Further, the compound was called inactive in experiment [7].

Regarding `O=C1Cc2c([nH]c3ccc(Br)cc23)-c2ccccc2N1`, the Potency result in experiment [9] is “inactive”. Further, the activity, negative = inhibition in experiment [5] was -26.8%.

Regarding `CC1=C(/C=C/C(C)=C/C=C/C(C)=C\C(=O)O)C(C)(C)CCC1`, the Potency entry in [9] was “inactive”. Moreover, the activity, negative = inhibition in experiment [5] was -15.4%.

With `CC(C)[C@H](NC(=O)OCc1ccccc1)C(=O)N[C@H](C=O)Cc1ccccc1` (Cbz-Val-Phe-aldehyde), in experiment [9], the Potency entry is “inactive”. In experiment [5], the activity, negative = inhibition was 6.73%.

Consider `CCCn1c(=O)c2[nH]c(C3CCCC3)nc2n(CCC)c1=O`, for which the Potency entry in [9] was “inactive”. Also, the activity, negative = inhibition in experiment [5] was -5.16%.

As to `O=C(OCCN1CCOCC1)C1(c2ccccc2)CCCCC1`, the Potency entry in experiment [9] is “inactive”. Besides, in [5], the activity, negative = inhibition was -17.1%.

Turning to `CNC(=O)c1cc2c(cn1)[nH]c1ccccc12`, in experiment [9], the Potency is 21.2 µM (active) and 18.9 µM (active). Further, in experiment [6], the Potency entry was “inactive”. Also, the compound was called inactive in experiment [7].

Regarding `NC(=O)c1cc[n+](CC2=C(C(=O)O)N3C(=O)[C@@H](NC(=O)[C@@H](c4ccccc4)S(=O)(=O)[O-])[C@H]3SC2)cc1`, the activity, negative = inhibition in experiment [5] was -15.3%.

In the case of `COc1cc2c(CCNC(C)=O)c[nH]c2cc1O`, the Potency entry in experiment [2] and in experiment [6] was “inactive” each time. In addition, the outcome in experiment [7] was inactive.

Turning to `OC1(c2ccc(Cl)cc2)CCN(Cc2c[nH]c3ccccc23)CC1`, the Potency entry in experiment [9] is “inactive”. In addition, the activity, negative = inhibition in [5] was -0.728%.

With `CCN(CC)CCCCCCCCOC(=O)c1cc(OC)c(OC)c(OC)c1`, in [9], the Potency entry is “inactive”. Further, the activity, negative = inhibition in [5] was -10.5%.

On to `O=C(O)c1ccccc1Nc1ccccc1`, for which the Potency entry in experiment [9] is “inactive”. The activity, negative = inhibition in experiment [5] was -9.73%.
